Among the data in PubChem BioAssay (Tox21) are Potency values, retold here.

Test [1] can be described thus: qHTS assay to identify small molecule agonists of the peroxisome proliferator-activated receptor delta (PPARd) signaling pathway - cell viability counter screen (AID 743211; active = well fitted curve in the direction sought with a large enough effect in the repeat runs; an effect the other way counts as inactive or inconclusive; also: nearly all actives have a fitted effect of over 55% in size). In outline: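 Following 5 h plating at 37 C and 5% CO2, PPARd UAS-bla HEK293H cells took up test compounds for 17 h. Viability was quantified by luminescence 30 min after CellTiter-Glo addition at room temperature.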
On the technique in general: In qHTS, concentration-response curves come from the screen itself.

In test [2] the target is Peroxisome proliferator-activated receptor delta (Homo sapiens) (UniProt Q03181). In words: qHTS assay to identify small molecule agonists of the peroxisome proliferator-activated receptor delta (PPARd) signaling pathway (AID 743212). The procedure, abridged: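 Quantitative high-throughput agonist screen in a HEK293H beta-lactamase reporter line under UAS control. Compounds in DMSO, at 37 C. Fluorescence read after 2 h with FRET substrate at room temperature.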

A short description of test [3]: qHTS assay to identify small molecule antagonists of the peroxisome proliferator-activated receptor delta (PPARd) signaling pathway - cell viability counter screen (AID 743213; active = well fitted curve in the direction sought with a large enough effect in the repeat runs; an effect the other way counts as inactive or inconclusive; also: nearly all actives have a fitted effect of over 50% in size). In outline: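 Luminescence from CellTiter-Glo, added after the bla read and incubated 30 min at room temperature, gives viability of HEK293H PPARd-bla cells exposed to compounds for 17 h at 37 C with 300 nM L165041.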

The target of test [4] is Peroxisome proliferator-activated receptor delta (Homo sapiens) (UniProt Q03181). The test is described as follows: qHTS assay to identify small molecule antagonists of the peroxisome proliferator-activated receptor delta (PPARd) signaling pathway (AID 743215; active = well fitted inhibition curve with a large enough effect in the signal ratio in the repeat runs, not every such curve was filed as active; the % refers to the signal ratio;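 also: cells stimulated with agonist L165041 at 300 nM final during compound exposure; series mostly up to about 62 µM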). In outline: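 Read-out is beta-lactamase FRET fluorescence, measured 2 h after substrate addition at room temperature. Beforehand, UAS-bla HEK293H cells carrying the PPARd reporter were exposed to compounds with L165041 at 300 nM final for 17 h at 37 C.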

Test [5] concerns the target Bile acid receptor (Homo sapiens) (UniProt Q96RI1). In words: qHTS assay to identify small molecule antagonists of the farnesoid-X-receptor (FXR) signaling pathway (AID 743217; active = well fitted inhibition curve with a large enough effect in the signal ratio in the repeat runs, not every such curve was filed as active; the % refers to the signal ratio). The procedure, abridged: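 HEK 293T FXR-UAS-bla, 5000 cells/well; compound + CDCA 50 uM final; 16 h, 37 °C; B/G FRET substrate 2 h RT; fluorescence.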
Test [6] can be described thus: qHTS assay to identify small molecule agonists of the farnesoid-X-receptor (FXR) signaling pathway - cell viability counter screen (AID 743218; active = well fitted curve in the direction sought with a large enough effect in the repeat runs; an effect the other way counts as inactive or inconclusive; also: nearly all actives have a fitted effect of over 45% in size). The procedure, abridged: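 HEK 293T FXR-bla cells; 5 h pre-incubation, 16 h compound exposure at 37 C; LiveBLAzer substrate 2 h RT, then CellTiter-Glo 30 min RT, luminescence.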
Test [7] concerns the target Bile acid receptor (Homo sapiens) (UniProt Q96RI1). The test is described as follows: qHTS assay to identify small molecule agonists of the farnesoid-X-receptor (FXR) signaling pathway (AID 743220; active = well fitted activation curve with a large enough effect in the signal ratio in the repeat runs, not every such curve was filed as active; the % refers to the signal ratio). In outline:
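Beta-lactamase reporter under UAS control in GeneBLAzer FXR HEK 293T cells (5000/well) measured with LiveBLAzer FRET substrate after 2 h at room temperature. Compound exposure lasted 16 h at 37C.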

A short description of test [8]: qHTS assay to identify small molecule antagonists of the farnesoid-X-receptor (FXR) signaling pathway - cell viability counter screen (AID 743221; active = well fitted cell-killing curve with a large enough effect in the repeat runs, not every such curve was filed as active; also: nearly all actives have a fitted effect of over 50% in size). The procedure, abridged: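 Compound effects on cell number were measured as CellTiter-Glo luminescence in HEK 293T cells expressing FXR-UAS-bla, after 16 h at 37 C with 50 uM CDCA (final).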
The target in test [9] is Vitamin D3 receptor (Homo sapiens) (UniProt P11473). In words: qHTS assay to identify small molecule agonists of the vitamin D receptor (VDR) signaling pathway (AID 743222). The procedure, abridged: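 VDR-bla cells, 2,000/well; 4 h preincubation 37C; cpd (DMSO) 16 h; LiveBLAzer B/G substrate 2 h RT; fluorescence intensity read.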
The target is the same in test [10]. In words: qHTS assay to identify small molecule antagonists of the vitamin D receptor (VDR) signaling pathway (AID 743223; active = well fitted inhibition curve with a large enough effect in the signal ratio in the repeat runs, not every such curve was filed as active; the % refers to the signal ratio). In outline: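 Beta-lactamase activity in VDR-bla cells is measured by FRET substrate fluorescence (2 h, room temperature) after cells spend 16 h at 37C with test compound and 3 nM final 1alpha,25-dihydroxyvitamin D3.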
A short description of test [11]: qHTS assay to identify small molecule agonists of the vitamin D receptor (VDR) signaling pathway - cell viability counter screen (AID 743224; active = well fitted curve in the direction sought with a large enough effect in the repeat runs; an effect the other way counts as inactive or inconclusive; also: series mostly up to about 63 µM; nearly all actives have a fitted effect of over 50% in size). The procedure, abridged: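 Luminescence from CellTiter-Glo, read after 30 min at room temperature, reports viability of VDR-bla cells treated with compounds for 16 h at 37C in the wells used for the beta-lactamase FRET read.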

Test [12] is described as follows: qHTS assay to identify small molecule antagonists of the vitamin D receptor (VDR) signaling pathway - cell viability counter screen (AID 743225; active = well fitted curve in the direction sought with a large enough effect in the repeat runs; an effect the other way counts as inactive or inconclusive; also: nearly all actives have a fitted effect of over 50% in size). The procedure, abridged:
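In this counter screen, VDR-bla HEK 293T cells receive test compound plus 3 nM final calcitriol for 16 h at 37C. Room-temperature steps of 2 h with the beta-lactamase substrate, then 30 min with CellTiter-Glo, precede the luminescence read.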

The nature of test [13]: qHTS assay to identify small molecule agonists of the NFkB signaling pathway - cell viability counter screen (AID 1159515). Also: series mostly up to about 61 µM; nearly all actives have a fitted effect of over 55% in size. In outline: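 Luminescence from CellTiter-Glo (30 min, room temperature) gives viability, measured in the same wells as the beta-lactamase reporter read. Cells were NFkB-bla ME-180, 2,000 per well, treated 5 hr with compounds.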
Test [14] can be described thus: qHTS assay to identify small molecule agonists of the endoplasmic reticulum stress response signaling pathway (AID 1159516; active = well fitted activation curve with a large enough effect in the signal ratio in the repeat runs, not every such curve was filed as active; the % refers to the signal ratio; also: potency is read from the fitted curve at half-maximal effect). In outline: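 Read-out is beta-lactamase cleavage of a FRET substrate (405 nm excitation; 460 and 530 nm emissions) in ESRE-bla HeLa cells after a 5 hr compound exposure at 37 C. Substrate incubation ran 2 hr at room temperature.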
The nature of test [15]: qHTS assay to identify small molecule agonists of the endoplasmic reticulum stress response signaling pathway - cell viability counter screen (AID 1159517). The procedure, abridged: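 Counter-screen wells were identical to the reporter wells. Cells were plated at 1,500 per well and dosed for 5 hr, then read for luminescence 30 min after CellTiter-Glo addition.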
The nature of test [16]: qHTS assay to identify small molecule antagonists of the retinoid-related orphan receptor gamma (ROR-gamma) signaling pathway - cell viability counter screen (AID 1159520; active = well fitted curve in the direction sought with a large enough effect in the repeat runs; an effect the other way counts as inactive or inconclusive; also: nearly all actives have a fitted effect of over 50% in size). The procedure, abridged:
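Tet-on ROR gamma CHO cells were given compounds for 2 hr, then doxycycline hyclate at 1 uM final, and incubated 16 hr at 37 C. Viability was measured as ATP content by CellTiter-Glo luminescence.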

Test [17] can be described thus: qHTS assay to identify small molecule agonists of the AP-1 signaling pathway - cell viability counter screen (AID 1159525). Also: nearly all actives have a fitted effect of over 55% in size. The procedure, abridged: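 AP-1-bla ME-180 cells in Opti-MEM with 0.5% dialyzed FBS, compound exposure 5 h at 37 C in 15-point titration. Viability read in the same wells as ATP content by CellTiter-Glo luminescence, normalised to tetra-n-octylammonium bromide and DMSO controls.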

Test [18] addresses Retinoic acid receptor RXR-alpha (Homo sapiens) (UniProt P19793). In words: qHTS assay to identify small molecule agonists of the RXR signaling pathway (AID 1159527). Also: nearly all actives have a fitted effect of over 35% in size. The procedure, abridged: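 Fluorescence ratio readout (460 vs 530 nm) from GeneBLAzer RXR-alpha HEK 293T cells after 16 hr compound treatment; cells seeded 5 hr beforehand in low-serum, charcoal-stripped medium.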

Test [19] is described as follows: qHTS assay to identify small molecule agonists of the AP-1 signaling pathway (AID 1159526).

SMILES strings stand for the structures. Results filed as inconclusive are left out. Unmarked numbers belong to inactive results. The source made the active and inactive calls. Unless noted, calls follow the shape of the full dose curve.

Vitamin D3 receptor (Homo sapiens), sequence (P11473 whole entry, looked up): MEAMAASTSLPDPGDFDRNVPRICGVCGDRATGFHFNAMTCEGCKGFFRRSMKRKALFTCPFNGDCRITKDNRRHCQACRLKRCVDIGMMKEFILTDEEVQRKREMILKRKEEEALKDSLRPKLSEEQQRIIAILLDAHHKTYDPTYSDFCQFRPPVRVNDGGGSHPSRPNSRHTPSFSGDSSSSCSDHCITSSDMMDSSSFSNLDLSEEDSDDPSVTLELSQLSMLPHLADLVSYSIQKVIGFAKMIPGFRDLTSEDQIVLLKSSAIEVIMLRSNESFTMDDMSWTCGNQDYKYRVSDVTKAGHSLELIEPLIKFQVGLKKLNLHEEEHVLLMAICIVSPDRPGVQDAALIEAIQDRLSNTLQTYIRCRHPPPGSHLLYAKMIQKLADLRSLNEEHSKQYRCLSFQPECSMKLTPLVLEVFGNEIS
Retinoic acid receptor RXR-alpha (Homo sapiens), sequence (P19793 whole entry, looked up): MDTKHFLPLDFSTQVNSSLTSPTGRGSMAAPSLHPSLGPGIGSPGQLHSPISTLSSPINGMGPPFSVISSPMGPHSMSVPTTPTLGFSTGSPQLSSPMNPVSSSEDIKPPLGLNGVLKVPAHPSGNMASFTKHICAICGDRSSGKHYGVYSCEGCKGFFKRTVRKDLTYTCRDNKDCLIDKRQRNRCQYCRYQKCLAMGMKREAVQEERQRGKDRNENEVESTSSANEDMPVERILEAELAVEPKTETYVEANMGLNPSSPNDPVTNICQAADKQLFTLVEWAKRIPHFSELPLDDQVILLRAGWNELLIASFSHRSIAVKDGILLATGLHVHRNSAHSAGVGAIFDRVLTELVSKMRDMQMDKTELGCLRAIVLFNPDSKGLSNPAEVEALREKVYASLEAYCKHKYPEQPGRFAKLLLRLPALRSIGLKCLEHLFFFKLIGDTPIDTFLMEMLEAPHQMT
Bile acid receptor (Homo sapiens), sequence (Q96RI1 whole entry, looked up): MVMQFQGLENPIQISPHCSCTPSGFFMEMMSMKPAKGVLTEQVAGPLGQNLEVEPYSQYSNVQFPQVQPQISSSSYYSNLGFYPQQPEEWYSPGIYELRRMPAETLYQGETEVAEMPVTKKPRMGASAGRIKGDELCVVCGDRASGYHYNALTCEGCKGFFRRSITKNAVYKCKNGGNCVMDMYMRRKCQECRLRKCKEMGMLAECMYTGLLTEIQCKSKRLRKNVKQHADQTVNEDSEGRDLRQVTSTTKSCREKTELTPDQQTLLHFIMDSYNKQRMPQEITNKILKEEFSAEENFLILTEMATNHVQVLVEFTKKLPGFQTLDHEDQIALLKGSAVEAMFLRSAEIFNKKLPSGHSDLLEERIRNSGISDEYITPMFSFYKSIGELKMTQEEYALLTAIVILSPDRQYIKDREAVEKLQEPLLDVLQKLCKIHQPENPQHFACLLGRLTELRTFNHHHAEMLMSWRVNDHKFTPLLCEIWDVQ
Peroxisome proliferator-activated receptor delta (Homo sapiens), sequence (Q03181 whole entry, looked up): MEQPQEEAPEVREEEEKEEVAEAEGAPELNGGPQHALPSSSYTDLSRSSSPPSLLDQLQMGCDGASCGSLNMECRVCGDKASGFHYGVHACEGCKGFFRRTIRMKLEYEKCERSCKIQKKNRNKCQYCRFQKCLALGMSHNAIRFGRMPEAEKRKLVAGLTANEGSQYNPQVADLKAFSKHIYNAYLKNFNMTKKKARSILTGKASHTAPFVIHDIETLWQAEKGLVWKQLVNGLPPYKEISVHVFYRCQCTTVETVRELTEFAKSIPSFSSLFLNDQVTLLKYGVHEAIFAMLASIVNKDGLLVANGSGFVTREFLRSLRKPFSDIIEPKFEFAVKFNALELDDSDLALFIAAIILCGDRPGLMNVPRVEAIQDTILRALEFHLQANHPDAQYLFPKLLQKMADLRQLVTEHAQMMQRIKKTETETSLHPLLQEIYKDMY

Take `CC(Cc1ccccc1)N(C)Cc1ccco1` (stereo not drawn): the Potency entry in test [1], in test [2], in [3], in test [4], in [5] and in [6] was “inactive” throughout. The Potency entry in [7], in [8], in test [9], in test [10], in test [11] and in test [12] was “inactive” throughout. In addition, the Potency result in test [13], in [14], in test [15], in test [16], in test [17] and in [18] was “inactive” in each case.

As to `CN1CCc2cc(Cl)c(O)cc2[C@H]2c3ccccc3CC[C@@H]21`, the Potency result in test [2], in test [4], in test [7], in [8], in test [11] and in test [13] was “inactive” in each case. Further, the Potency entry in test [14], in test [15], in test [16], in test [17] and in test [19] was “inactive” each time.

As for `O=c1[nH]c2cc(Cl)ccc2n1C1CCNCC1`, the Potency entry in test [2], in [3], in [4], in [5], in [6] and in test [7] was “inactive” throughout. Besides, the Potency result in test [8], in [9], in test [10], in test [11], in test [13] and in test [14] was “inactive” each time. The Potency result in test [15], in test [16], in test [17] and in test [19] was “inactive” each time.

For the compound `CN1[C@@H]2CC[C@H]1CC(O)C2` (stereo partly drawn), the Potency entry in test [1], in test [2], in test [3], in test [4], in [6] and in test [8] was “inactive” in each case. Moreover, the Potency entry in test [10], in test [11], in test [12], in test [13], in test [14] and in test [15] was “inactive” each time. The Potency result in test [16], in [17] and in [19] was “inactive” each time.

`CC(=O)[O-].CC(=O)[O-].O.O.O.[Pb+2]`: the Potency entry in test [1], in test [6], in test [8], in [11], in [13] and in [15] was “inactive” each time. Moreover, the Potency entry in [16], in [17], in test [19] and in [18] was “inactive” each time. Besides, in test [14], the Potency was 0.0776 µM (active).

For `CCCCn1cc[n+](C)c1` (tested in a mixture with another compound), the Potency entry in [1], in test [3], in test [6], in test [8], in [11] and in [13] was “inactive” each time. In addition, the Potency entry in test [14], in test [15], in test [16], in [17], in test [19] and in test [18] was “inactive” in each case.

Consider `O.O.O.O.O.O.O=S(=O)([O-])[O-].[Ni+2]`, for which the Potency entry in test [1], in test [8], in [11], in [12], in test [13] and in test [14] was “inactive” in each case. Besides, the Potency entry in test [15], in test [16], in [17], in [19] and in test [18] was “inactive” each time.

For `O=NN(CCO)CCO`, the Potency result in test [1], in test [3], in test [5], in [6], in test [7] and in [8] was “inactive” in each case. Besides, the Potency entry in [10], in test [12], in test [13], in test [14], in test [15] and in test [16] was “inactive” each time. Further, the Potency result in test [17], in test [19] and in [18] was “inactive” in each case.

Turning to `COC(=O)C(C)N(C(=O)c1ccco1)c1c(C)cccc1C` (stereo not drawn), the Potency entry in [2], in test [4], in test [8], in test [9], in test [10] and in test [11] was “inactive” throughout. In addition, the Potency entry in test [12], in test [13], in test [14], in [15], in test [16] and in test [17] was “inactive” in each case. In addition, the Potency entry in test [19] and in test [18] was “inactive” each time.
